Source: PubChem BioAssay (Tox21)
Results filed as inconclusive are left out. Entries that show only a call come without a potency. The source made the active and inactive calls. Calls follow the shape of the dose curve; as a rule, active = well fitted cell-killing curve with a large enough effect in the repeat runs; inconclusive = weak or mixed curves, or effect the other way; inactive = no such curve, though single readings can be large or run the other way.
Potency is read from the fitted curve at half-maximal effect.

Assay: qHTS assay to identify small molecule agonists of the farnesoid-X-receptor (FXR) signaling pathway - cell viability counter screen (AID 743218); also: nearly all actives have a fitted effect of over 45% in size
Conditions: FXR-bla HEK293T viability, CellTiter-Glo luminescence, 16 h; series mostly up to 62.6 µM
Description: U.S. Tox21 Program National Center for Advancing Translational Sciences [NCATS] NIH Chemical Genomics Center [NCGC] U.S. Environmental Protection Agency [EPA] National Institutes of Environmental Health Sciences [NIEHS] National Toxicology Program [NTP] U.S. Food and Drug Administration [FDA] Tox21 Assay Overview: The farnesoid-X-receptor (FXR), a nuclear hormone receptor, is highly expressed in liver, intestine, kidney and adrenal cortex. Natural ligands of FXR are the bile acids (Cholic acid, Chenodeoxy cholic acid etc). FXR is an important regulator of diverse metabolic pathways, including the bile acid homeostasis, lipid and glucose metabolisms. FXR regulates the expression of target genes by binding either as a monomer or as a heterodimer with the retinoid X receptor (RXR). Numerous studies have reported that FXR exerts protective function during cholestasis, diabetes, liver regeneration, and cancer. To identify compounds that activate FXR signaling, GeneBLAzer FXR-UAS-bla HEK 293T cell line (Invitrogen, Carlsbad, CA) containing a beta-lactamase reporter gene under the control of a UAS response element was used to screen the Tox21 10K compound library. The cytotoxicity of the Tox21 compound library against the FXR-bla cell line was tested in parallel by measuring the cell viability using CellTiter-Glo assay in the same wells.
Tox21 Assay Protocol Summary: FXR-bla cells were dispensed at 5000 cells/5uL/well in 1536-well black wall/clear bottom plates using a Multidrop Combi (Thermo Fisher Scientific, Waltham, MA) dispenser. After the assay plates were incubated at 37 C and 5% CO2 for 5 h, 23 nL of compounds dissolved in DMSO, positive controls or DMSO only was transferred to the assay plate by a Pintool station (Kalypsys, San Diego, CA). The assay plates were incubated at 37C for 16 h. After 1 uL of LiveBLAzerTM B/G FRET substrate was added using a Bioraptr Flying Reagent Dispenser (FRD) workstation (Beckman Coulter, Indianapolis, IN), the plates were incubated at room temperature for 2 h, and fluorescence intensity was measured by an Envision plate reader (PerkinElmer, Shelton, CT). For cell viability readout that measures cytotoxicity, 4uL/well of CellTiter-Glo reagent was added into the assay plates using a Bioraptr FRD. After 30 min incubation at room temperature, the luminescence intensity in the plates was measured using a ViewLux plate reader (PerkinElmer).
In the case of `CN(C)CCCNCCCN`, the Potency is reported as “inactive”.
In the case of `C[Si](C)O[Si](C)(C)O[Si](C)(C)O[Si](C)C`, the Potency is reported as “inactive”.
In the case of `CC(=O)Nc1ccc(/C=N/NC(N)=S)cc1`, the Potency is reported as “inactive”.
In the case of `CC(=O)/C=C/C1C(C)=CCCC1(C)C` (stereo not given), the Potency is reported as “inactive”.
With `O=C(O)COC(=O)Cc1ccccc1Nc1c(Cl)cccc1Cl` the Potency was “inactive”.
With `CCCCCCCCCC(=O)OCC` the Potency was “inactive”.
With `Cc1cccc(Oc2ccccc2)c1` the Potency was “inactive”.
In the case of `Cc1cc(NC(=O)C(=O)O)cc(C)c1Oc1ccc(O)c2c1CCC2`, the Potency is reported as “inactive”.
For `CNCC[C@@H](Oc1ccccc1C)c1ccccc1`, the Potency was “inactive”.
For `CC(C)(C)c1cc(O)c(C(C)(C)C)cc1O`, the Potency was “inactive”.
In the case of `CCOC(=O)CC(=O)c1cc(F)c(Cl)nc1Cl`, the Potency is reported as “inactive”.
For `COC(Cc1ccccc1)OC`, the Potency was “inactive”.
With `CC(C)NCC(O)c1cc(O)cc(O)c1` (stereo not given) the Potency was “inactive”.
For `NC(N)=NN=C(/C=C/c1ccc([N+](=O)[O-])o1)/C=C/c1ccc([N+](=O)[O-])o1`, the Potency was 10.6 µM (active).
With `CCCCCCCCCC=O` the Potency was “inactive”.
With `O=c1c2ccccc2nnn1CCl` the Potency was “inactive”.
With `CC(CN)CCCN` (stereo not given) the Potency was “inactive”.
With `Cc1ccc(C(=O)C(C)CN2CCCCC2)cc1` (stereo not given) the Potency was “inactive”.
With `O=C1[C@H](CC[C@H](O)c2ccc(F)cc2)[C@@H](c2ccc(O)cc2)N1c1ccc(F)cc1` the Potency was “inactive”.
With `CCCCCCCCCO` the Potency was “inactive”.
For `CC(C)(Oc1ccc(Cl)cc1)C(=O)OCCCOC(=O)C(C)(C)Oc1ccc(Cl)cc1`, the Potency was “inactive”.
With `CC(=O)/C(C)=C/C1C(C)=CCCC1(C)C` (stereo not given) the Potency was “inactive”.
For `CC(=O)c1c(C)c([N+](=O)[O-])c(C(C)(C)C)c([N+](=O)[O-])c1C`, the Potency was “inactive”.
With `CCCCCC/C=C/C=O` the Potency was “inactive”.
In the case of `CCOC(=O)C1=NN(c2ccccc2)C(=O)C1`, the Potency is reported as “inactive”.
For `CC(=O)CC(=O)c1ccccc1`, the Potency was “inactive”.
In the case of `CCCCOC(=O)c1ccccc1C(=O)OCC(CC)CCCC` (stereo not given), the Potency is reported as “inactive”.
With `CCCCOc1cc(C(=O)OCCN(CC)CC)ccc1N` the Potency was “inactive”.
For `CCCCOC(O)CC` (stereo not given), the Potency was “inactive”.
In the case of `CC[C@]12CCCN3CCc4c(n(c5ccccc45)C(=O)C1)[C@@H]32`, the Potency is reported as “inactive”.
In the case of `COC(=O)C(C)=O`, the Potency is reported as “inactive”.
In the case of `CC(Cc1cccc(C(F)(F)F)c1)NCCOC(=O)c1ccccc1` (stereo not given), the Potency is reported as 21.1 µM (active).
In the case of `CN1CCC[C@@H]1c1cccnc1`, the Potency is reported as “inactive”.
For `Nc1nc(CC(=O)O)cs1`, the Potency was “inactive”.
With `O=C(O)/C=C/c1cnc[nH]1` the Potency was “inactive”.
In the case of `O=C(c1ccc(O)cc1)c1ccc(O)cc1`, the Potency is reported as “inactive”.
For `Nc1ccc(C(=O)N2CC3CC(CN(Cc4ccccc4)C3)C2)cc1`, the Potency was “inactive”.
In the case of `COCCOCCOCCOCCOC`, the Potency is reported as “inactive”.
In the case of `Cc1cc(O)ccc1N`, the Potency is reported as “inactive”.
With `Cc1ncsc1CCO` the Potency was “inactive”.
